This is a sample that favours compounds with a hit; in the whole collection about 2.4% have one here.
ALOX15B inhib: qHTS Assay for Inhibitors of 15-hLO-2 (15-human lipoxygenase 2) | Polyunsaturated fatty acid lipoxygenase ALOX15B (Homo sapiens), O15296 | purified 15hLO-2, xylenol orange hydroperoxide absorbance | Potency, µM (series often up to 57.1 µM), for inactives: at the top dose activity change, negative = inhibition, hits mostly inhibitors | hit rate 0.56% among 110,000 | AID 881, 2007; also: % is scaled to controls: 0 for no effect and ±100 for the full control effect; nearly all actives have a fitted effect of over 60% in size
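Enzyme 50 nM, AA 45 uM, 25 mM Hepes pH 7.5 + 0.01% Triton X-100; cpd preinc 15 min RT, rxn 90 min RT; stop/detect with 200 uM XO + 300 uM Fe(II) in 50 mM H2SO4, 30 min; A573/A405.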
Hsp90 Hop PPI: qHTS Assay for Disrupters of an Hsp90 Co-Chaperone Interaction | Hsp90 C-terminal peptide / TPR2A (Hop) interaction, human | AID 595, 2007 | hit rate 0.44% among 71,000 | AlphaScreen TPR2A-His6 binding biotin-Hsp90 C-terminal peptide | Potency, µM (titrated, usually from 57 µM), for inactives: at the top dose activity change, negative = inhibition; active = well fitted curve in either direction with a large enough effect; inconclusive = small, poorly fitted or top-dose-only effect, or another doubt; also: % is scaled to controls: 0 for no effect and ±100 for the full control effect
Casp1 inh: qHTS Assay for Allosteric/Competitive Inhibitors of Caspase-1; P29466; Caspase-1 enzyme, Ac-WEHD-AFC fluorogenic rate; Potency, µM (highest dose often 57.5 µM), without a hit: at the highest dose activity change, negative = inhibition, most hits filed as inhibitors; hit rate 0.03% among 75,000;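 also: plate controls were vehicle for no effect and no substrate for full effect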
Tau fil binding: qHTS Assay for Tau Filament Binding; Microtubule-associated protein tau (Homo sapiens), P10636; recombinant tau filaments, thioflavin S fluorescence, 15 h; filaments grown with octadecylsulfate alongside compound; Potency, µM (series often up to 57.1 µM), without a hit: top-dose activity change, negative = inhibition; hit rate 2% among 71,000;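 also: % is scaled to controls: 0 for no effect and ±100 for the full control effect; actives lower thioflavin S fluorescence by blocking filaments or displacing dye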
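ThS-based fibril read: tau 1 uM final, inducer ODS 30 uM final, 37 C for 15 h, ex 450/em 510 nm.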
Casp7 inh: qHTS Assay for Allosteric/Competitive Inhibitors of Caspase-7 | P55210 | recombinant caspase-7, Ac-DEVD-AFC fluorescence rate | Potency, µM (doses to about 57.5 µM), for inactives: at the highest dose activity change, negative = inhibition, actives largely listed as inhibitors | hit rate 0.02% among 75,000; active = well fitted inhibition curve with a large enough effect in the main read-out, with a control signal flat, not every such curve was filed as active; inconclusive = small, poorly fitted or top-dose-only effect, or a change in a side signal; also: % of control where 0% means no effect
15-hLO inh: qHTS Assay for Inhibitors of 15-hLO (15-human lipoxygenase); Potency, µM (highest dose often 57.1 µM), inactives show top-dose activity change, negative = inhibition, actives largely listed as inhibitors; hit rate 1.4% among 74,000; AID 887, 2007; purified 15hLO-1, xylenol orange hydroperoxide absorbance; also: % is scaled to controls: 0 for no effect and ±100 for the full control effect; nearly all actives have a fitted effect of over 55% in size
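Hydroperoxide formed from arachidonic acid (50 uM) by purified human 15hLO-1 (40 nM) oxidizes ferrous iron, and the ferric-xylenol orange complex is read at 573 versus 405 nm. Compounds were preincubated 15 min; reaction ran 6 min at room temperature.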
* = called active by the depositor; i = inactive; ? = inconclusive; · = not tested or not shown; ! = not active in a repeat; [ ] = remark or other dose. Unless noted, calls follow the shape of the dose curve; as a rule, active = well fitted curve in the direction sought with a large enough effect; inconclusive = small, poorly fitted or top-dose-only effect, or another doubt; inactive = no such curve, though single readings can be large; an effect the other way counts as inactive or inconclusive. Potency is read from the fitted curve at half-maximal effect.

SMILES | ALOX15B inhib | Hsp90 Hop PPI | Casp1 inh | Tau fil binding | Casp7 inh | 15-hLO inh
O=C(O)c1ccccc1-c1c2cc(Br)c(=O)cc-2oc2[c]([Hg])c(O)c(Br)cc12 | 4µM* | -8%[26 µM] | · | i | ? | 0.25µM*
Clc1ccccc1CN1CCN(c2ccccc2)CC1 | -10% | · | · | · | · | ·
CCCN1CCO[C@@H]2c3cc(O)ccc3OC[C@@H]21 | 5% | 0% | -1% | 40µM* | 0% | ?
[O]=[Cr](=[O])([OH])[O][Cr](=[O])(=[O])[OH] | -5% | ? | 2% | 1.3µM*! | -1% | 0%
Clc1cccc(SC2CCNCC2)n1 | 21% | -7% | 0% | ? | 2% | 0%[25.6 µM]
O=C(O)COc1ccccc1 | -7% | -4% | 0% | -2% | 0% | ?
O=C1c2ccccc2C(=O)c2ccccc21 | -3% | · | -13% | · | -16% | 6%
c1cc2c(c(NC3=NCCN3)c1)CCCC2 | -2%[11.4 µM] | 1%[11 µM] | -2%[11.5 µM] | 16%[11.4 µM] | 0%[11.5 µM] | -1%[11.4 µM]
CC1(C)N([O-])[N+](=O)C1(C)Br (stereo not given) | 5% | · | 1% | · | -2% | ?
CCCCCCC[n+]1ccc(-c2cc[n+](CCCCCCC)cc2)cc1 | 42% | -3% | 0% | 16µM* | 2% | -13%[25.6 µM]
O=C(O)[C@@H]1[C@H](C(=O)O)[C@]2(Cl)C(Cl)=C(Cl)[C@@]1(Cl)C2(Cl)Cl | ? | -2%[11 µM] | -2%[11.5 µM] | -8%[11.4 µM] | -3%[11.5 µM] | 2.5µM*
O=C(c1ccc2c(=O)n(Cc3ccc4c(c3)OCO4)c(=S)[nH]c2c1)N1CCC2(CC1)OCCO2 | -7% | -2% | -5% | 25% | -7% | -18%
C=CCn1c(O)c(C(C)=Nc2ccc(N(C)C)cc2)c(=O)[nH]c1=O | 13% | -7% | -1% | -19% | -1% | -20%
Oc1cc2c(cc1O)[C@H]1c3ccccc3CN[C@@H]1CC2 | ? | -14% | 1% | 11% | -1% | ?
CN1Cc2ccccc2[C@@H]2c3cccc4[nH]cc(c34)C[C@H]21 | 4% | -26% | -11% | 25µM* | -19% | ?
O=C1C=CC(=O)c2c(O)cccc21 | 3.2µM* | · | 20µM* | · | ? | 2µM*
COc1cc(CN2C(=O)NC(=O)C3(Cc4cc(C)ccc4N(C)C3)C2=O)cc(OC)c1 (stereo not given) | -19% | -1% | -2% | -6% | -1% | -14%
O=[As](O)(O)c1ccc(N=Nc2ccc(O)cc2)cc1 | -5%[11.4 µM] | -7%[11 µM] | -2%[11.5 µM] | 3.2µM* | 0%[11.5 µM] | -3%[11.4 µM]
Cc1ccc2c(c1N)C(=O)c1ccccc1C2=O | -8% | -20% | -6% | 4µM* | -5% | 4%
CC1=C[C@@H]2c3cccc4[nH]cc(c34)C[C@H]2N(C)C1 | · | -23% | · | 91% | · | ·
CC(C)=CCCC1(C)C=Cc2c(O)c3c(c(CC=C(C)C)c2O1)OC12C(=CC4CC1C(C)(C)OC2(C/C=C(/C)C(=O)O)C4O)C3=O (stereo not given) | -10% | · | -7% | · | -14% | 20µM*
O=C1NC(=O)[C@]2(Cc3ccccc3N3CCN(c4ccccc4)CC32)C(=O)N1Cc1ccccc1 (stereo not given in full) | 32µM* | -10% | -4% | ? | -24% | -28%
CCCCCCC(C)(C)c1ccc([C@@H]2C[C@H](O)CC[C@@H]2CCCO)c(O)c1 | -7% | -7% | -4% | ? | -12% | ?
Oc1cc2c(cc1O)[C@H]1c3ccccc3CN[C@H]1CC2 | 6.3µM* | -4% | 1% | ? | -1% | 1%[25.6 µM]
Nc1ccc(N2CCN(Cc3ccccc3Cl)CC2)c(Cl)c1 | 4% | -18% | -1% | 25µM* | -2% | 7%
SMILES | ALOX15B inhib | Hsp90 Hop PPI | Casp1 inh | Tau fil binding | Casp7 inh | 15-hLO inh
c1ccc2c(c1)Nc1ccccc1S2 | 5µM* | -19% | -1% | -18% | -1% | 6.3µM*
CC[n+]1c(-c2ccccc2)c2cc(N)ccc2c2ccc(N)cc21 | -11%[0.0915 µM] | -18% | · | 0.32µM* | ? | 10µM*!
O=C1C2CCCN2C(c2ccc(Cl)cc2)N1c1ccccn1 (stereo not given) | 6% | 1% | -1% | 2% | 1% | -5%
N=c1c2c(n(Cc3ccc(Cl)cc3Cl)c3c1CCC3)CCCC2 | 8% | · | · | · | · | ·
CC(=O)OC1N=C(c2ccc(Cl)cc2)c2cc(Br)ccc2NC1=O (stereo not given) | 7% | · | · | · | · | ·
O=C(c1cc2c(s1)CCCC2)N1CCC2(CC1)OCCO2 | 7.9µM* | -6% | 0% | 5% | 0% | 4%
CN(N=O)c1ccc(O)c(O)c1 | 19% | 3.2µM* | 3% | -19% | 0% | 16µM*
CCOC(=O)N(CC)c1ccc(C(O)(C(=O)OCC)C(F)(F)F)cc1 (stereo not given) | 5% | -3% | 3% | -13% | -2% | 12%
NC(=O)CI | ? | -2% | 4% | -2% | 2% | 32µM*
N#C/C(=C\c1ccc(O)c(O)c1)C(N)=S | 25µM* | ? | -7% | 78% | -8% | 4µM*
Cc1o[nH]c(=O)c1C[C@H](N)C(=O)O | 10% | 1% | 0% | 32µM*! | 4% | -10%[25.6 µM]
CCN(CC)c1ccc(CC2C(=O)N(C)C(=O)N(C)C2=O)cc1 | · | -22% | -3% | 41% | -8% | 1%
Nc1c(C(=O)NCc2ccco2)c2nc3ccccc3nc2n1Cc1ccc(F)cc1 | -7% | · | · | · | · | ·
Nc1c(C(=O)NCc2ccco2)c2nc3ccccc3nc2n1CCN1CCOCC1 | -7% | · | · | · | · | ·
Cc1ccc2c(c1)C1CN(C)CCC1N2C(=O)Cn1cnc2c1c(=O)n(C)c(=O)n2C (stereo not given) | 6% | -3% | 2% | -3% | 1% | 10%
CCC(=NCCCN(C)C)c1c(O)n(-c2ccc(OC)cc2)c(=O)[nH]c1=O | -2% | -3% | 0% | 3% | 0% | 3%
O=C(O)c1cc[c]([Hg][Cl])cc1 | 3.2µM* | -5% | ? | -6% | -6% | 1.6µM*
CCOCCN1CCC(OC(C)=O)C(C)C1 (stereo not given) | 0% | · | · | · | · | ·

Assay outcomes (PubChem BioAssay)
